PubChem BioAssay (NCI)
The panel holds about 83,000 compounds, 20% with a hit somewhere; the sample as a whole holds those more often.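 Single-concentration screen, 48 h exposure, 96-well plates. Endpoint: percent growth. Below 10 = active.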 Unmarked numbers belong to inactive results. Activity calls are given as the source filed them.

How the values were obtained:
Assay in all cases: NCI-60 one-dose screen, 48 h (100 = growth as untreated, 0 = no growth, -100 = all killed)
Details in all cases: 10 µM unless noted
T-47D breast = system: T-47D breast
BT-549 breast = system: BT-549 breast
MDA-MB-435 melanoma = system: MDA-MB-435 melanoma
SW-620 colon = system: SW-620 colon
MCF7 breast = system: MCF7 breast
HCT-116 colon = system: HCT-116 colon
HCC-2998 colon = system: HCC-2998 colon
KM12 colon = system: KM12 colon
MDA-MB-468 breast = system: MDA-MB-468 breast

Row | Structure (SMILES) | growth (T-47D breast) | growth (BT-549 breast) | growth (MDA-MB-435 melanoma) | growth (SW-620 colon) | growth (MCF7 breast) | growth (HCT-116 colon) | growth (HCC-2998 colon) | growth (KM12 colon) | growth (MDA-MB-468 breast)
1 | C#CCOc1cc(N(CC)CC)ccc1C(C(=O)NC(C)(C)C)N(C(=O)C1CCc2cc(F)ccc2O1)c1cc(C)cc(C)c1 (stereo unspecified) | 18.8% | 43.1% | 47.1% | 36.4% | 14.9% | 11.4% | 54.6% | 25.9% | 
2 | Cc1cc2nc3c4ccccc4n(CCCN(C)C)c3nc2cc1C | -10.7% (active) | -78.2% (active) | -93% (active) | -16.3% (active) | -30% (active) | 3.73% (active) | -81.4% (active) | -8.99% (active) | 
3 | COc1ccc(C2CC(c3ccc(S(=O)(=O)NCCNc4nc(Nc5ccc(F)cc5)nc(N(C)C)n4)cc3)=Nc3c(N)nc(N)nc3N2)cc1 (stereo unspecified) | 66.2% | 57.1% | 83.3% | 96% | 47.6% | 51.2% | 90.6% | 82.5% | 
4 | Cc1ccc([C@H]2C(C(=O)c3ccc(Cl)cc3)C3(N[C@@H]2c2ccccc2)C(=O)Nc2ccc(Br)cc23)cc1 (stereo partly specified) | 41.1% | 96.3% | 67.6% | 70.6% | 21.2% | 30.7% | 25.7% | 39% | 
5 | N/N=C(\N)c1c(N)nc(=S)[nH]c1-c1ccc(Cl)cc1Cl | 92.6% | 100% | 111% | 106% | 95.6% | 113% | 103% | 105% | 
6 | C#CCOc1ccc(/C=N/Nc2nc(-c3ccc(Cl)cc3)cs2)cc1OC | 18.5% | 36% | 44.1% | 82.2% | 21.8% | 48.1% | 90.3% | 61.8% | 42.1%
7 | COc1ccc2c(c1)c(-c1cc(N)n3nc(-c4cn(C)c5ccccc45)cc3n1)cn2C | -57.4% (active) | -22.4% (active) | -75.6% (active) | -58.5% (active) | -60.6% (active) | -88.6% (active) | -82% (active) | -60.6% (active) | 
8 | COc1cc(/C=C2\C(=N)N=C(SCc3nc4ccccc4[nH]3)NC2=O)ccc1O | 99.8% | 107% | 99.7% | 95.6% | 93.7% | 99.8% | 105% | 106% | 106%
9 | O=C(CCN1C(=O)/C(=C/c2ccc(F)cc2)SC1=S)N1CCOCC1 | 24.4% | 62.6% | 73.5% | 61.9% | 48.1% | 55.5% | 113% | 76% | 
10 | C=CC[N+](C)(C)CCn1c2ccccc2c2nc3cc(C)c(C)cc3nc21 | 99.9% | 54.6% | 99.6% | 94.6% | 80% | 98.4% | 96.2% | 99% | -2.23% (active)
11 | CCOC(=O)C1=C(N)N(c2ccccc2)C2=C(C(=O)CC(C)(C)C2)C1c1ccc([N+](=O)[O-])cc1 (stereo unspecified) | 91.2% | 102% | 102% | 96.9% | 83.8% | 83.8% | 100% | 99.5% | 96.1%
12 | C=CC(=O)Nc1ccc(C)c(Oc2ccc(Cl)cc2)c1 | 41.8% | 22.8% | 43.9% | 43.8% | 36.8% | 52.1% | 58.4% | 47.2% | 
13 | COc1cc(C2CC(c3cc(OC)c(OC)c(OC)c3)=Nc3c(N)nc(N)nc3N2)ccc1Oc1nc(NCCO)nc(N2CCOCC2)n1 (stereo unspecified) | 90.3% | 116% | 100% | 103% | 87.4% | 100% | 115% | 99.9% | 
14 | O=C(Cn1nc(-c2ccccc2)ccc1=O)N/N=C/c1ccc(N2CCOCC2)cc1 | 69.4% | 121% | 97.6% | 102% | 83.8% | 103% | 113% | 102% | 
15 | Cn1cc(-c2nnc(N)nc2-c2c[nH]c3ccccc23)c2cccnc21 | 44.6% | 34.7% | -28.9% (active) | 16.5% | 22.5% | 18.2% | 81% | 17.2% | 
16 | CC1(C)CC[C@]2(C(=O)Nc3ccc(Br)cc3)CC[C@]3(C)C(=CCC4[C@@]5(C)C[C@@H](O)[C@H](O)[C@@](C)(CO)C5CC[C@]43C)C2C1 (stereo partly specified) | -9.58% (active) | -35.4% (active) | 3.33% (active) | 18.8% | 1.85% (active) | -15.8% (active) | -33.4% (active) | -52.9% (active) | -3.95% (active)
17 | O=C(c1ccc(OCCN2CCOCC2)cc1)C1[C@H](c2ccc(Cl)cc2)[C@@H](c2ccccc2)NC12C(=O)Nc1ccc(Br)cc12 (stereo partly specified) | 26.3% | 54.1% | 39.1% | 37.3% | 1.4% (active) | 4.57% (active) | -41.2% (active) | 11.7% | 
18 | O=C(CSc1nc2ccccc2c(=O)[nH]1)NCCN1CCCCC1 | 100% | 104% | 95.1% | 97% | 90.8% | 104% | 108% | 98.3% | 96.9%
19 | CN(C)c1nc(NCCNS(=O)(=O)c2ccc(C3=Nc4c(N)nc(N)nc4NC(c4ccccc4)C3)cc2)nc(Nc2ccc(F)cc2)n1 (stereo unspecified) | 39.8% | 29.1% | 41.6% | 49.9% | 17.3% | 32.7% | 31.9% | 33.8% | -35.8% (active)
20 | O=C(N=Nc1c(O)[nH]c2ccc([N+](=O)[O-])cc12)c1ccc2nc(-c3ccccc3)[nH]c2c1 | 12.5% | 53.4% | 79.1% | 83.8% | 18.7% | 10.7% | 27.4% | 99.5% | 10.6%
21 | COc1cc(C2CC(c3cc(OC)c(OC)c(OC)c3)=NN2C(C)=O)ccc1OCc1ccccc1 (stereo unspecified) | 2.7% (active) | 17.4% | 44.6% | 55.1% | 17.1% | 24.3% | 71.2% | 33.9% | 34.2%
22 | CN1C(=O)/C(=C/c2ccc(C(=O)Nc3ncc(Cc4ccc(Cl)cc4Cl)s3)cc2)SC1=S | 23.9% | 31.6% | -4.21% (active) | 45.1% | 30.6% | 29.6% | 40.4% | 15.5% | 
23 | CN(C)CCOc1ccc(C(=O)C2[C@H](c3ccc(Cl)cc3)[C@@H](c3ccccc3)NC23C(=O)Nc2ccccc23)cc1 (stereo partly specified) | 67.9% | 81.8% | 44.6% | -57.7% (active) | -20.8% (active) | 22% | -59.9% (active) | 33.4% | -26% (active)
24 | CC(=O)OC[C@@]1(C)C2CC[C@]3(C)C(CC=C4C5CC(C)(C)CC[C@]5(C(=O)Nc5ccc(F)cc5)CC[C@]43C)[C@@]2(C)C[C@@H](OC(C)=O)[C@@H]1OC(C)=O (stereo partly specified) | 30.7% | 41.7% | 44.2% | 36.8% | 27.3% | 22.9% | 48.6% | 44.6% | 
25 | C/C(=N\N=C\c1cc([N+](=O)[O-])ccc1Cl)c1ccc2c(c1)Nc1ccccc1S2 | 29.7% | 63% | 77.2% | 50% | 63.1% | 11.1% | 90.5% | 89.1% | 
26 | O=C(Nc1cccc(-n2cnc3cc(-c4ccc(O)cc4)ccc32)c1)C1CC1 | 30.6% | 30.8% | -4.17% (active) | 38.2% | 24.9% | 9.12% (active) | 28.4% | 0.14% (active) | 21%
27 | Cc1ccc(C2=NN(c3nc(-c4cc5ccccc5oc4=O)cs3)C(c3ccc(C)cc3)C2)cc1 (stereo unspecified) | 91.8% | 120% | 107% | 105% | 63.4% | 110% | 118% | 106% | 78.2%
28 | C=C1CCC2C3(C)COC(c4cccc(F)c4)OC3CCC2(C)C1C/C=C1/C(=O)OCC1O (stereo unspecified) | -5.25% (active) | -82.2% (active) | -10.3% (active) | -63% (active) | -7.05% (active) | -73.8% (active) | -51% (active) | -27.8% (active) | -35.2% (active)
29 | O=c1oc2ccccc2cc1-c1csc(N2N=C(c3ccccc3)CC2c2ccc(N3CCOCC3)cc2)n1 (stereo unspecified) | 91.6% | 118% | 110% | 106% | 86.5% | 109% | 121% | 103% | 99.7%
